Compound activity deposited in PubChem by National Center for Advancing Translational Sciences (NCATS).
ALDH1A1 inh = ALDH1A1 (human) enzyme inhibition; Purified ALDH1A1, NADH fluorescence, propionaldehyde substrate; Potency, µM (series often up to 75.3 µM), for inactives: at the highest dose activity, negative = inhibition, actives largely listed as inhibitors; 7.3% of 220,000 active;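 also: potency is read from the fitted curve at half-maximal effect; plate controls were no enzyme wells and a reference inhibitor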
Target sequence (P00352 whole entry, looked up): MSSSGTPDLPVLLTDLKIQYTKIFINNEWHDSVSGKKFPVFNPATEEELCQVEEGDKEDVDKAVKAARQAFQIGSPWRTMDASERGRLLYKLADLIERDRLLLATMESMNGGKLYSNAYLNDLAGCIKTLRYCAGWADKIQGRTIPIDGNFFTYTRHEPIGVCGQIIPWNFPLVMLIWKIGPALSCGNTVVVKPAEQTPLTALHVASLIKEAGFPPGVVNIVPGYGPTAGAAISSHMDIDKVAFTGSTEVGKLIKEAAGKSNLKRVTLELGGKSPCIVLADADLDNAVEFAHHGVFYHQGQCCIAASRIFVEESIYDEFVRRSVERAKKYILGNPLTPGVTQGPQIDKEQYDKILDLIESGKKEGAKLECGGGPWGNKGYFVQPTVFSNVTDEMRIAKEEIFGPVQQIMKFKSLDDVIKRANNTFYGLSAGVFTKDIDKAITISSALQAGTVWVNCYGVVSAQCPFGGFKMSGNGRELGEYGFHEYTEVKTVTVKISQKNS
PNC inhibitor = blocks assembly of the perinucleolar compartment; AID 2417; 3.1% of 140,000 active; PC3M PTB-GFP, PNC prevalence imaging, 16 h; stronger effect = lower value; activity change (PNC), negative = inhibition, % at 10 µM;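 active = readout at or below -70, meaning at least 70% loss of cells showing the perinucleolar compartment, a nuclear body marking cancer cells; inconclusive = readout between -30 and a set limit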;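 also: plate controls were DMSO wells for no effect and camptothecin positive control wells for full effect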
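Compounds are pinned in duplicate onto adhered PC3M cells stably expressing GFP-tagged PTB and incubated 16 h at 37 C. Cells are then fixed, nuclei stained with Hoechst, and PNC-positive cells counted.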
HPGD inh = blocks human HPGD enzyme activity; 4.3% of 150,000 active; Potency, µM, without a hit: top-dose activity change, negative = inhibition, most hits filed as inhibitors; P15428; purified HPGD, NADH fluorescence kinetic, PGE2 substrate; also: potency is read from the fitted curve at half-maximal effect
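NADH formation kinetics: reaction with 30 uM PGE2 and 1 mM NAD+ (final), 20 nM enzyme, Tris-HCl pH 8 with Tween 20, after 15 min compound preincubation at room temperature. Fluorescence change, last versus first of five reads.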
12-hLO inh = blocks human 12-lipoxygenase activity. purified 12-hLO, xylenol orange hydroperoxide absorbance. 0.12% of 150,000 active. AID 1452. Potency, µM (highest dose often 57.1 µM), for inactives: at the highest dose activity change, negative = inhibition, usual class: inhibitors; active = well fitted curve in the direction sought with a large enough effect; inconclusive = small, poorly fitted or top-dose-only effect, or another doubt; inactive = no such curve, though single readings can be large; an effect the other way counts as inactive or inconclusive; also: potency is read from the fitted curve at half-maximal effect; nearly all actives have a fitted effect of over 55% in size
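Purified human 12hLO (150 nM final) was preincubated with compounds for 15 min at room temperature in 25 mM Hepes pH 7.0, 0.01% Triton X-100, then reacted with 40 uM arachidonic acid for 30 min. Hydroperoxide was detected with ferrous iron/xylenol orange.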
IMPase cell inh = membrane-permeable compound that blocks inositol monophosphatase; P97697; CHO-M1 cells, IP1 accumulation, HTRF TR-FRET ratio; 120,000 tested, under 10 active; inhibition (IP1 accumulation), % at 46.1 µM; active = well fitted curve in the direction sought with a large enough effect in the signal ratio, not every such curve was filed as active; inconclusive = small, poorly fitted or top-dose-only effect, or a change in a side signal; inactive = no such curve, though single readings can be large or run the other way; the % refers to the signal ratio;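 also: cells stimulated with carbachol in lithium chloride buffer; plate controls were DMSO basal wells for no effect and reference inhibitor wells for full effect; higher means more IMPase inhibition seen as more IP1 and lower FRET ratio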
Target sequence (P97697 whole entry, looked up): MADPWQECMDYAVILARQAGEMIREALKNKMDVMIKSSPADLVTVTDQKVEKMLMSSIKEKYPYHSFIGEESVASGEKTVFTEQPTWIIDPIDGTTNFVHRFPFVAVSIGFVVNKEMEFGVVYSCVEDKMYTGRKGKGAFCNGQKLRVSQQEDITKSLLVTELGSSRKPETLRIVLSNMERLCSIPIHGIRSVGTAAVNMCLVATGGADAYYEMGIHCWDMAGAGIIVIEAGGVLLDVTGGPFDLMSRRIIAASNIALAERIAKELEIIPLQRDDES
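Elevated IP1 in lysates lowers TR-FRET signal (665/620 ratio and 620 channel reported). Cells were CHO-M1, given carbachol (50 uM as added) plus 50mM LiCl, pH 7.4, 30 min, 37C; compounds titrated up to 46 uM; AC50 by Hill equation.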
IMPase Li inh = cell-permeable IMPase inhibitors with lithium potentiation; CHO-M1 cells, IP1 TR-FRET (IP-One), carbachol + lithium; Potency, µM (titrated, usually from 59.4 µM), without a hit: at the highest dose activity, negative = IMPase inhibition, usual class: inhibitors; 0.35% of 210,000 active; active = well fitted curve in the direction sought with a large enough effect; inconclusive = small, poorly fitted or top-dose-only effect, or another doubt; inactive = no such curve, though single readings can be large; an effect the other way counts as inactive or inconclusive;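 also: IP1 builds up when IMPase is blocked and the TR-FRET signal falls; potency is read from the fitted curve at half-maximal effect; plate controls were basal vehicle for no effect and high inhibitor control for full effect; nearly all actives have a fitted effect of over 50% in size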
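Steps: plate 2000 CHO-M1 cells per well and culture 16–30 h; add compound and lithium; incubate 30 min, 37C; add d2-IP1 tracer and Eu cryptate anti-IP1 antibody in lysis buffer; read after 10 min at room temperature.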
Starred values were filed as active, the others as inactive; ? = inconclusive; / = no result shown; [ ] = remark or other dose. A selection: hits, their analogues and other compounds. The true share with any hit is near 11%. Unless noted, calls follow the shape of the dose curve; as a rule, active = well fitted inhibition curve with a large enough effect (not every such curve was filed as active); inconclusive = small, poorly fitted or top-dose-only effect, or another doubt; inactive = no such curve, though single readings can be large or run the other way. Unless noted, % is scaled to controls: 0 for no effect and ±100 for the full control effect.

SMILES	ALDH1A1 inh	PNC inhibitor	HPGD inh	12-hLO inh	IMPase cell inh	IMPase Li inh
CN(c1ccccc1C(=O)Nc1ccccc1C(=O)NCc1ccco1)S(C)(=O)=O	-2.3%	-116.6*	-11.8%	1.7%	-0.5	3.8%[38.3 µM]
O=C1CC2(CCCC2)CC(=O)N1CCCCNC[C@H]1COc2ccccc2O1	10µM*	/	-1.7%	-0.2%	-0.5	19.6%
COc1ccc(NS(=O)(=O)c2ccc3nc(COc4ccc(Cl)c(C)c4)[nH]c3c2)cc1	-12.9%	-106.3*	/	-13.3%	-1.9	/
Cc1ccc(N(CC(=O)NCC2CCCO2)C(=O)Cn2nnc(-c3cccs3)n2)cc1 (stereo not given)	-3.0%	/	/	/	/	-2.5%
Nc1ccc(S(=O)(=O)NCCS(=O)(=O)O)cc1	-6.0%[13.5 µM]	/	4.0%	0.4%[11.4 µM]	/	2.6%
O=C(Nc1cccc2oc(=O)ccc12)c1ccc([N+](=O)[O-])cc1[N+](=O)[O-]	7.94µM*	25.5	-12.6%	6.4%	/	1.3%
O=C(O)C(Cc1ccccc1)N1C(=O)/C(=C/C=C/c2ccco2)SC1=S (stereo not given)	3.16µM*	/	/	/	/	/
C(=N\Nc1ccccc1)/c1ccc(N2CCOCC2)cc1	6.31µM*	63.5	14.1µM*	?	3.1	-2.0%[38.3 µM]
Cc1cccc(CNc2cc(-c3cccnc3)ncn2)c1	?	/	?	-4.6%	/	0.6%
COc1cc(/C=N/S(=O)(=O)CCc2ccccc2)ccc1O	28.2µM*	57.6	-11.7%	-1.2%	-2.3	15.9%
COc1cccc(N=Nc2c(=O)[nH]n3c(=O)c4c([nH]c23)CCC4)c1	-5.6%	31.3	14.1µM*	-5.0%	/	17.4%
O=C(/C=C/c1ccco1)N1CCC(Cc2ccccc2)CC1	20µM*	/	/	/	/	-0.8%
O=C(CSc1nnc(C2CC2)n1Cc1ccco1)NCC(F)(F)F	23.8µM*	/	/	/	/	28.8%
CC1(C)C(=O)C2C[C@]3(O)C4=CC(=O)OC(c5ccoc5)[C@]4(C)CCC3[C@](C)(C2=O)C1CC(=O)O (stereo not given in full)	7.9%	/	-10.1%	2.0%	/	4.5%
COC(=O)CCCC1=CC2=C(c3ccccc3)C(=O)C(C)(OC(=O)C3CCCC3)C(=O)C2=CN1CCc1c[nH]c2ccccc12 (stereo not given)	3.16µM*	/	-9.4%	-10.3%[11.4 µM]	/	9.3%
CC(=O)Nc1sc2c(c1C#N)CCC(C)C2 (stereo not given)	-7.0%	/	/	/	/	3.8%
COc1ccc(C2CC(=O)C(CS(=O)(=O)c3ccccc3)C(=O)C2)cc1 (stereo not given)	7.94µM*	/	/	/	/	2.6%
COCCCNC(=O)CN(C1CCCCC1)S(=O)(=O)c1ccc(C)cc1	14.1µM*	-13.9	-2.2%	-4.6%	-5.3	6.8%[38.3 µM]
CCNc1ncc2nc(-c3ccc(OC)cc3)c(=O)n(Cc3cccs3)c2n1	?	/	/	/	/	-22.4%
CC(=O)Nc1cccc(Oc2ccc3c(c2)C(=O)N(CCC(=O)O)C3=O)c1	1.6%	-14.7	25.1µM*	3.2%	10.0	19.6%[38.3 µM]
Cn1cc(C2=C(c3cn(CCCSC(=N)N)c4ccccc34)C(=O)NC2=O)c2ccccc21	-5.0%	/	-7.7%	-21.1%	/	14.9%
COc1ccc(-c2[nH]ncc2-c2cscn2)c(O)c1	4.7%	/	/	/	/	1.1%
COC(=O)C1=C(C)NC(C)=C(C(=O)OCCN(C)Cc2ccccc2)[C@@H]1c1cccc([N+](=O)[O-])c1	/	/	/	-5.4%	17.2	/
CCOC(=O)N/N=C1/C[C@@H](O)[C@@H](O)[C@@H]2[C@@H]3C(=O)N(C[C@@H]4CCCO4)C(=O)[C@H]3CC[C@@H]12	18.1%[13.5 µM]	/	/	/	/	/
O=S(=O)(c1ccc(-c2csc(-c3cccnc3)n2)cc1)N1CCCCC1	?	-23.1	28.2µM*	-5.6%	?	5.0%
SMILES	ALDH1A1 inh	PNC inhibitor	HPGD inh	12-hLO inh	IMPase cell inh	IMPase Li inh
O=C(O)c1ccccc1NS(=O)(=O)c1ccc(F)c(Cl)c1	6.3%	/	-6.8%	0.0%	/	/
COc1cc2c(cc1OC)-c1c(oc3cc(O)cc(O)c3c1=O)CO2	-4.2%	/	-16.3%	-4.6%	/	12.3%
Cc1ccc(OCCn2c(-c3ccc(Cl)cc3)nc3ccccc3c2=O)c(C)c1	/	/	/	/	-2.9	/
Cc1ccc(-c2n[nH]c(=S)n2/N=C/C=C/c2ccccc2[N+](=O)[O-])cc1	4.6%	-3.4	2.82µM*	-7.2%	8.9	18.8%[38.3 µM]
CC#C[C@@]1(O)CC[C@H]2[C@@H]3CCC4=CC(=O)CCC4=C3[C@H](c3ccc(N(C)C)cc3)C[C@]21C	7.4%[20.9 µM]	/	4.9%	-6.2%[25.6 µM]	4.5[20.6 µM]	16.7%
Cc1ccsc1/C=N/NC(=O)c1cc(-c2ccncc2)nc2ccccc12	?	-109.0*	-20.6%	5.2%	/	10.0%
COc1ccc2c(c1)c1ncn(CCN3CCCC3)c(=O)c1n2C	?	?	/	-1.5%	0.7	/
C=CCn1c(O)c(N=Nc2ccccc2C)c2ccccc21	2.82µM*	/	/	/	/	9.5%
Cn1c(=O)c(-c2ccc(F)cc2)nc2cnc(Nc3ccccc3)nc21	7.4%	/	/	/	/	-11.4%
Cn1cccc1C(=O)N1CCC2(CC1)CN(C(c1ccccc1)c1ccccc1)C2	?	/	-16.4%	1.3%	/	5.7%
Cc1cccc2cc(C#N)c(N3CCN(C)CC3)nc12	?	-12.3	/	4.7%	6.6	/
Cc1cc(NC(=O)CC(C)(C)C)nc2c1c(=O)oc1ccccc12	?	-118.9*	-9.0%	-1.6%	?	?
Cc1ccc2occ(C(c3nnnn3Cc3ccccc3)N3CCOCC3)c(=O)c2c1 (stereo not given)	3.3%	11.4	-9.0%	-3.2%	7.4	-5.0%[38.3 µM]
O=c1cc(C(F)(F)F)nc(-c2ccccc2)[nH]1	14.4%	?	14.1µM*	0.6%	-3.8	6.5%[38.3 µM]
C/C(=C\c1ccco1)C1C(C#N)=C(N)OC2=C1C(=O)CC(C)(C)C2 (stereo not given)	12.6µM*	41.0	-16.3%	-3.8%	-0.8	1.8%[38.3 µM]
COc1ccc(-n2c(=O)c(C)nc3cnc(N4CCNCC4)nc32)cc1	?	/	-20.6%	2.7%	/	11.2%
CCOc1ccc(-c2nc(=S)[nH][nH]2)cc1	25.1µM*	5.1	?	-6.9%	-3.8	-13.6%[38.3 µM]
COc1ccc(-c2nc3ccccc3s2)cc1NC(=O)c1ccccc1OC	/	/	/	/	-2.1	/
CC(C)C1CC(=O)NC(SCC(=O)Nc2ccc(Br)cc2)=C1C#N (stereo not given)	8.91µM*	?	-2.2%	-11.2%	3.6	0.6%[38.3 µM]
Cc1cc(C)n(S(=O)(=O)c2ccc3ccccc3c2)n1	?	-7.9	-28.7%	-1.0%	11.9	3.9%[38.3 µM]
Cn1c(=O)c2cc(S(=O)(=O)NC(C(=O)N3CCCCCC3)c3ccccc3)ccc2n(C)c1=O (stereo not given)	3.16µM*	?	-8.3%	-3.9%	-3.8	5.4%[38.3 µM]
O=C(CSc1nnc2scc(-c3ccccc3)n12)Nc1ccc(Cl)cc1	/	/	/	/	8.6	/
